# Measured values taken from PubChem BioAssay (Tox21).
# A number with no mark means an inactive call. Records with an inconclusive call do not appear. Where a call stands in place of a potency, no number is given. Active and inactive are the calls of the source. Unless noted, calls come from the whole dose curve.
# What was measured:
# [1] = Nuclear factor erythroid 2-related factor 2/antioxidant responsive element (Nrf2/ARE) small molecule agonists: qHTS cell viability counter screen in human keratinocytes (AID 1919968; active = well fitted cell-killing curve with a large enough effect in the repeat runs; note: nearly all actives have a fitted effect of over 55% in size)
# Outline: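 After a 5 h attachment period, ARE-reporter keratinocytes were dosed with compounds in DMSO and then cultured 23 h at 37 C. Cell viability came from CellTiter-Fluor signal read after a further 1 h.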
# [2] = Nuclear factor erythroid 2-related factor 2/antioxidant responsive element (Nrf2/ARE) small molecule agonists: luciferase reporter gene qHTS assay in human keratinocytes (AID 1919969); note: nearly all actives have a fitted effect of over 35% in size
# [3] = molecular target: Gonadotropin-releasing hormone receptor (Homo sapiens) (UniProt P30968); assay: Human gonadotropin-releasing hormone receptor (GnRHR) small molecule agonists, calcium flux assay in GnRHR-HEK293 cells (AID 1920063); note: nearly all actives have a fitted effect of over 35% in size
# Outline: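 We seeded human GnRHR-expressing HEK293 cells for 18 hours, loaded them with calcium dye for an hour at 37 C, added test compounds, and recorded fluorescence intensity kinetically for three minutes.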
# [4] = p53 small molecule agonists, cell-based qHTS assay with human liver microsomes (AID 1963577)
# Outline: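 p53RE-bla reporter cells were pre-incubated 5 h at 37 C, then treated with compounds plus human liver microsomes (0.5 mg/mL final) and NADPH (0.5 mg/mL final) for 16 h at 37 C. Beta-lactamase activity was read by LiveBLAzer fluorescence after 2 h at room temperature.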
# [5] = p53 small molecule agonists, cell-based qHTS assay with rat liver microsomes (AID 1963578)
# Outline: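 p53RE-bla cells were exposed to compounds together with rat liver microsomes (0.5 mg/mL final) and NADPH (0.5 mg/mL final) for 16 h at 37 C, then read by LiveBLAzer beta-lactamase fluorescence after 2 h at room temperature.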
# [6] = p53 small molecule agonists, cell-based qHTS assay with human liver microsomes: qHTS cell viability counter screen (AID 1963579); note: nearly all actives have a fitted effect of over 45% in size
# Outline: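 p53RE-bla cells (4,000/well) were pre-incubated 5 h at 37 C, then given compounds in DMSO plus human liver microsomes (0.5 mg/mL final) and NADPH (0.5 mg/mL final) for 16 h at 37 C. Viability was read by CellTiter-Glo luminescence.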
# [7] = p53 small molecule agonists, cell-based qHTS assay with rat liver microsomes: qHTS cell viability counter screen (AID 1963580); note: nearly all actives have a fitted effect of over 45% in size
# Outline: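 HCT-116 p53RE-bla, 4,000 cells/well, 5 h pre-incubation; cpd + rat liver microsomes 0.5 mg/mL + NADPH 0.5 mg/mL (final); 16 h, 37 C; CellTiter-Glo, 30 min RT; luminescence.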
# [8] = p53 small molecule agonists, cell-based qHTS assay (AID 1963582; active = well fitted activation curve with a large enough effect in the signal ratio in the repeat runs, not every such curve was filed as active; the % refers to the signal ratio)
# Outline: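 In this cell-based concentration-response screen, a p53 response element drives beta-lactamase; cells received DMSO-borne compounds after 5 h culture and were incubated a further 16 h before FRET substrate development.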
# [9] = molecular target: 5-hydroxytryptamine receptor 2A (Homo sapiens) (UniProt P28223); assay: 5-hydroxytryptamine receptor 2A (HTR2A) small molecule antagonists, cell-based qHTS assay (AID 1963586); note: nearly all actives have a fitted effect of over 45% in size; note: potency is the fitted concentration of half-maximal effect
# Outline: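 Antagonist-mode intracellular calcium assay: DOI (4 nM) added after 5 min compound pre-incubation at room temperature to dye-loaded HTR2A-CHO cells. Fluorescence followed for 3 min, sampled every second.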
# [10] = molecular target: 5-hydroxytryptamine receptor 2A (Homo sapiens) (UniProt P28223); assay: 5-hydroxytryptamine receptor 2A (HTR2A) small molecule agonists, cell-based qHTS assay (AID 1963587); note: nearly all actives have a fitted effect of over 30% in size
# Outline: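 Kinetic calcium-flux fluorescence (2 min, 1 sec intervals) after compound addition in agonist mode. HTR2A-CHO cells were cultured 18 h, then dye-loaded 1 h at 37 C.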
# [11] = molecular target: Muscarinic acetylcholine receptor M1 (Homo sapiens) (UniProt P11229); assay: Cholinergic receptor muscarinic 1 (CHRM1) small molecule agonists, cell-based qHTS assay (AID 1963589); note: nearly all actives have a fitted effect of over 35% in size
# Outline: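 Measures agonist-induced intracellular calcium rise. Stable human CHRM1 CHO line, 1 h dye load at 37 C, compounds from DMSO, kinetic fluorescence read.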
# [12] = cAMP Responsive Elements (CRE) small molecule agonists, cell-based qHTS assay (AID 1963590)
# Outline: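 A CRE-responsive beta-lactamase reporter in HEK 293T cells was used. Treatment ran 3 h at 37 C; detection used LiveBLAzer B/G FRET substrate for 2 h at room temperature.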
# [13] = cAMP Responsive Elements (CRE) small molecule antagonists, cell-based qHTS assay (AID 1963591; active = well fitted inhibition curve with a large enough effect in the signal ratio in the repeat runs, not every such curve was filed as active; the % refers to the signal ratio)
# Outline: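 HEK293T cells carrying a CRE-driven beta-lactamase reporter receive compound and NKH477 (0.25 uM final) for 3 h. Fluorescence from LiveBLAzer B/G FRET substrate is read after 2 h at room temperature.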
# [14] = molecular target: Beta-2 adrenergic receptor (Homo sapiens) (UniProt P07550); assay: Adrenergic beta2 receptor (ADRB2) small molecule antagonists, cell-based qHTS assay (AID 1963592); note: series mostly up to about 92 µM; nearly all actives have a fitted effect of over 50% in size
# Outline: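 Cells (CHO, stable ADRB2 overexpression) incubated 18-20hr at 37C; compounds added from DMSO; agonist mix (1nM isoproterenol, 100uM IBMX, 25uM Ro-20-1724) added; 0.5hr RT; d2-cAMP and anti-cAMP-cryptate added; 1hr RT; 665/615 nm read.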
# [15] = molecular target: D(2) dopamine receptor (Homo sapiens) (UniProt P14416); assay: Dopamine D2 receptor (DRD2) small molecule agonists, cell-based qHTS assay (AID 1963594); note: nearly all actives have a fitted effect of over 35% in size; note: potency is the fitted concentration of half-maximal effect
# Outline: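 cAMP accumulation in DRD2-HEK293 cells measured by HTRF after 1 h detection; compounds added 10 min before NKH477 (200nM […]) forskolin-analogue stimulation, 30 min at room temperature, with Ro20-1724 present at 0.1 mM final.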
# [16] = molecular target: D(2) dopamine receptor (Homo sapiens) (UniProt P14416); assay: Dopamine D2 receptor (DRD2) small molecule antagonists, cell-based qHTS assay (AID 1963595; active = well fitted inhibition curve with a large enough effect in the signal ratio in the repeat runs, with a control signal flat; the % refers to the signal ratio)
# Outline: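 Antagonist mode in DRD2-HEK293 cells: after compound addition with 0.1 mM Ro20-1724, cells received quinpirole (12 nM) and NKH477 (200 nM) for 30 min at room temperature; HTRF cAMP read after 1 h detection.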
# [17] = molecular target: Muscarinic acetylcholine receptor M1 (Homo sapiens) (UniProt P11229); assay: Cholinergic receptor muscarinic 1 (CHRM1) small molecule antagonists, cell-based qHTS assay (AID 1963588); note: nearly all actives have a fitted effect of over 40% in size; note: potency is the fitted concentration of half-maximal effect
# Outline: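 CHRM1-CHO calcium-flux assay, antagonist mode. Cells were seeded 18 h, dye-loaded 1 h at 37 C and given compound for 5 min at RT, then acetylcholine was added at 50nM. FDSS fluorescence was read 3 min; 15 concentrations, three runs.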
# [18] = molecular target: Beta-2 adrenergic receptor (Homo sapiens) (UniProt P07550); assay: Adrenergic beta2 receptor (ADRB2) small molecule agonists, cell-based qHTS assay (AID 1963593);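 note: CHO cells stably overexpressing human ADRB2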
# Outline: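 CHO cells stably over-expressing ADRB2 were plated overnight at 37C, then dosed with compounds plus a stimulation mix containing 100uM IBMX and 25uM Ro-20-1724 for 0.5hr at room temperature. cAMP was measured by HTRF competition, 1hr.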
# [19] = p53 small molecule agonists, cell-based qHTS assay: qHTS cell viability counter screen (AID 1963581); note: nearly all actives have a fitted effect of over 45% in size
# Outline: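 Following 5 h attachment, HCT-116 p53RE-bla cells took up compound for 16 h at 37 C; the reporter was read with B/G FRET substrate (2 h RT), and viability then via CellTiter-Glo ATP luminescence.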
# Beta-2 adrenergic receptor (Homo sapiens), sequence (P07550 whole entry, looked up): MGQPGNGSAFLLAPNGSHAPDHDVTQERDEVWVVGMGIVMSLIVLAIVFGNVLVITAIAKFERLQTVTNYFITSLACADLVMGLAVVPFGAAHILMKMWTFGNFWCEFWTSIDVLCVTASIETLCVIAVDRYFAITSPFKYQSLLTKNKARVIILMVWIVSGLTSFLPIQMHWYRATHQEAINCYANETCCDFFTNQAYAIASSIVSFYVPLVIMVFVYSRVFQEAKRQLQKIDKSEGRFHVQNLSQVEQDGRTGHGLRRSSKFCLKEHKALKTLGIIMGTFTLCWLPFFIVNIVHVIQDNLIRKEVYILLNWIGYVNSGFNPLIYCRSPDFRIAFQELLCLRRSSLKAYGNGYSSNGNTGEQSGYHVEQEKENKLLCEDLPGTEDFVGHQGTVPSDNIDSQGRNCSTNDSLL
# D(2) dopamine receptor (Homo sapiens), sequence (P14416 whole entry, looked up): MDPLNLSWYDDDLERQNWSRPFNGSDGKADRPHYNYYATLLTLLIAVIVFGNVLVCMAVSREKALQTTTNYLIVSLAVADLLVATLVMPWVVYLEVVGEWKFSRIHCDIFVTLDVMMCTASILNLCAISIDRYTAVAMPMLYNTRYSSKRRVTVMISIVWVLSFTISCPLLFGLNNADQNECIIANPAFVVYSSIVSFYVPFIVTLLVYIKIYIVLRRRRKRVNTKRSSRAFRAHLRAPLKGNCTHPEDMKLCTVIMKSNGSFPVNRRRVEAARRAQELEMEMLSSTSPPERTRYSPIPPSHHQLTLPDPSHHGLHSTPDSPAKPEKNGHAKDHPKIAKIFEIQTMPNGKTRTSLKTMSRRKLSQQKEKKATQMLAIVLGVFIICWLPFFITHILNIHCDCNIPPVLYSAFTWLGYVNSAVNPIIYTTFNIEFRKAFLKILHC
# 5-hydroxytryptamine receptor 2A (Homo sapiens), sequence (P28223 whole entry, looked up): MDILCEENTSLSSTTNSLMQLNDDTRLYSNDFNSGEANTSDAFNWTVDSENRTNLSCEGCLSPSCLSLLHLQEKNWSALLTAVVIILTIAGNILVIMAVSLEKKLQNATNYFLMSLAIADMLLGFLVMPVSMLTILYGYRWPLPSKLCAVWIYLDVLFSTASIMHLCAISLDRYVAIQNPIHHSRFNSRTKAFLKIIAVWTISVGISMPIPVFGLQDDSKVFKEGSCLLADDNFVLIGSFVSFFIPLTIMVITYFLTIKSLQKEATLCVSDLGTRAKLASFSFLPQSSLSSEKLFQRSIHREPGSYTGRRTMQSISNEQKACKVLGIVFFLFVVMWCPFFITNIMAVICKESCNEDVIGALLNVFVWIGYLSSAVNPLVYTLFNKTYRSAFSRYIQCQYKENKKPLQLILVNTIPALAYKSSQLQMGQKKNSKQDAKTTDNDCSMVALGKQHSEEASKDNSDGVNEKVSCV
# Gonadotropin-releasing hormone receptor (Homo sapiens), sequence (P30968 whole entry, looked up): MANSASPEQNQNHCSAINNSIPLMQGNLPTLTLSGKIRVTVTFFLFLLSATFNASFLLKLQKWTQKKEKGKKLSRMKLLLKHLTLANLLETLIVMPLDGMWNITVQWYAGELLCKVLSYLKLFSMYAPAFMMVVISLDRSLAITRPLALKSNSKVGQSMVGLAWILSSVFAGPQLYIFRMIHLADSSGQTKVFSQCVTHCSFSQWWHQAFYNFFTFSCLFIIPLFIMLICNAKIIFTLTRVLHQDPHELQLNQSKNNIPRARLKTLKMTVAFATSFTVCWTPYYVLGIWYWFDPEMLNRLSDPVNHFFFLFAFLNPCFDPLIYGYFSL
# Muscarinic acetylcholine receptor M1 (Homo sapiens), sequence (P11229 whole entry, looked up): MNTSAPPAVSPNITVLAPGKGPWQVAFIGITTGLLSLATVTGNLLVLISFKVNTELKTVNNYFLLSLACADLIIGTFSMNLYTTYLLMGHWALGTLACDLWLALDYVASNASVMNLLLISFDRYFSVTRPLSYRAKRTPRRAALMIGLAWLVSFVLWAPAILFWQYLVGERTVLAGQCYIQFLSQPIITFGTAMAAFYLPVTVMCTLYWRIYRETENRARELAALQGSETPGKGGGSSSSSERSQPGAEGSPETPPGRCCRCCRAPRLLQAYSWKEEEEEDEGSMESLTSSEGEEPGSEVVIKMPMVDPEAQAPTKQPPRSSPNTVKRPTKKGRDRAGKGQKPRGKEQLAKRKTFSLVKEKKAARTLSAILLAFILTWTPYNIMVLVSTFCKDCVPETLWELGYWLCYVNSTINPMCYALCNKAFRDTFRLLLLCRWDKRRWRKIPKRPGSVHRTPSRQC
SMILES,Potency [1],Potency [2],Potency [3],Potency [4],Potency [5],Potency [6],Potency [7],Potency [8],Potency [9],Potency [10],Potency [11],Potency [12],Potency [13],Potency [14],Potency [15],Potency [16],Potency [17],Potency [18],Potency [19]
COc1cc2c(cc1OC)C(=O)CC2,inactive,inactive,inactive,inactive,inactive,inactive,inactive,inactive,inactive,inactive,inactive,inactive,inactive,inactive,inactive,inactive,,,
Cc1c(Cl)cccc1Nc1ccccc1C(=O)O,inactive,inactive,inactive,inactive,inactive,inactive,inactive,,16.3 µM (active),inactive,inactive,,,inactive,inactive,inactive,4.6 µM (active),inactive,
O=C1c2ccccc2S(=O)(=O)N1CCCCN1CCN(c2ncccn2)CC1,inactive,inactive,inactive,inactive,inactive,inactive,,inactive,,inactive,inactive,inactive,inactive,inactive,2.76 µM (active),inactive,inactive,inactive,inactive
CN(C)CCOC1=Cc2ccccc2Sc2ccc(Cl)cc21,inactive,inactive,inactive,inactive,inactive,,inactive,,,inactive,inactive,inactive,inactive,inactive,inactive,,inactive,inactive,
CCOC(=O)c1ccc(NC(=O)CN2CCCCC2)cc1,inactive,inactive,inactive,inactive,inactive,inactive,,,inactive,inactive,inactive,inactive,inactive,inactive,,inactive,inactive,inactive,inactive
C=CC(=O)O,inactive,inactive,inactive,inactive,inactive,,inactive,inactive,inactive,inactive,inactive,inactive,inactive,inactive,inactive,inactive,inactive,,inactive
CN=C(NC#N)NCCSCc1csc(N=C(N)N)n1,inactive,inactive,inactive,inactive,,inactive,,inactive,,inactive,inactive,inactive,inactive,inactive,19.9 µM (active),inactive,inactive,,inactive
O=c1c(O)c(-c2ccc(O)cc2O)oc2cc(O)cc(O)c12,inactive,inactive,inactive,,inactive,,inactive,inactive,inactive,inactive,inactive,,,inactive,,,inactive,inactive,inactive
